Targets with a hit are over-represented here; the source holds about 7,900 in all. About 0.6% of all pairs of compound and target were hits. A number with no mark means an inactive call.
Key:
Experiment in all cases: log2 fold change, soluble protein after heating vs DMSO (PISA); higher = thermal stabilisation; K562 cells, 10 uM, 30 min; active = over 0.2 and 3.5 SD of the protein, either way, in both replicates (recomputed)
[1] = compound: CC[C@@H]1C(=O)N(C)c2cnc(Nc3ccc(C(=O)NC4CCN(C)CC4)cc3OC)nc2N1C1CCCC1
Summary of the method: (§1)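 Soluble protein was defined as the supernatant after 21,000xg for 90 min. It came from K562 cells at 2×10^6 cells/mL given 10 μM compound for 30 min, heated in aliquots for 3 min across 48°C-58°C, pooled, and extracted in PBS with 0.5% NP-40 at 4°C, and was quantified by TMTpro 16plex LC-MS/MS with equalised channel sums. Thermal stability against control samples, from duplicates, is reported as log2 fold change.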

volasertib = compound: CC[C@@H]1C(=O)N(C)c2cnc(Nc3ccc(C(=O)N[C@H]4CC[C@H](N5CCN(CC6CC6)CC5)CC4)cc3OC)nc2N1C(C)C [volasertib]
Summary of the method: as §1

[2] = compound: CC[C@H](C)N1C=C(C2=C(C=C(C=C21)C3=CN=C(C=C3)N4CCNCC4)C(=O)NCC5=C(C=C(NC5=O)C)C)C
Summary of the method: as §1

epoxomicin = compound: CC[C@H](C)[C@@H](C(=O)N[C@@H]([C@@H](C)O)C(=O)N[C@@H](CC(C)C)C(=O)[C@]1(CO1)C)NC(=O)[C@H]([C@@H](C)CC)N(C)C(=O)C [epoxomicin]
Summary of the method: as §1

[3] = compound: CCn1c(C(=O)N(C2CC2)C2CC2)cc2c3c(ncn3C)c(Nc3cc(C)n(C)n3)nc21
Summary of the method: as §1

[4] = compound: CCn1cc(-c2ccnc3[nH]c(-c4cccc(CN(C)C)c4)cc23)c(-c2ccc(NC(=O)N(C)C)cc2)n1
Summary of the method: as §1

[5] = compound: CN(C)CC(=O)Nc1ccc2[nH]c(=O)c3ccccc3c2c1
Summary of the method: as §1

rosiglitazone = compound: CN(CCOC1=CC=C(C=C1)C[C@H]2C(=O)NC(=O)S2)C3=CC=CC=N3 (racemic) [rosiglitazone]
Summary of the method: as §1

[6] = compound: CN1C2=C(C3=C1C(=O)N(N=C3)CC4=CC(=CC=C4)N)SC(=C2)S(=O)C
Summary of the method: as §1

[7] = compound: CN1CCC(CNc2ccc3ncc(-c4cccc(OC(F)(F)F)c4)n3n2)CC1
Summary of the method: as §1

UniProt Q8WXD2, sequence (Q8WXD2 whole entry, looked up): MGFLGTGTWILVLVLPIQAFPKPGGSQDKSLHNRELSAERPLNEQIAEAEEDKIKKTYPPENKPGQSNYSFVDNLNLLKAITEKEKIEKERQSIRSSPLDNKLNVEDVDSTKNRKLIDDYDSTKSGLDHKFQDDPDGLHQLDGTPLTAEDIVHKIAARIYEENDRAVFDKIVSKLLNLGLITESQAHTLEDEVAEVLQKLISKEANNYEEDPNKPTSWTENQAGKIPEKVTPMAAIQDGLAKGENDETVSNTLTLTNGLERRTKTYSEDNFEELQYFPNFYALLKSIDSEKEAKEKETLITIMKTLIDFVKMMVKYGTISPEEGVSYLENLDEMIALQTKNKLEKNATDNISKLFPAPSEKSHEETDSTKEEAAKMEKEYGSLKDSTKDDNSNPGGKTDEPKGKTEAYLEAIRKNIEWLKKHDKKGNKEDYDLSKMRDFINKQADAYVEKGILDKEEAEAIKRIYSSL
UniProt Q5VZM2, sequence (Q5VZM2 whole entry, looked up): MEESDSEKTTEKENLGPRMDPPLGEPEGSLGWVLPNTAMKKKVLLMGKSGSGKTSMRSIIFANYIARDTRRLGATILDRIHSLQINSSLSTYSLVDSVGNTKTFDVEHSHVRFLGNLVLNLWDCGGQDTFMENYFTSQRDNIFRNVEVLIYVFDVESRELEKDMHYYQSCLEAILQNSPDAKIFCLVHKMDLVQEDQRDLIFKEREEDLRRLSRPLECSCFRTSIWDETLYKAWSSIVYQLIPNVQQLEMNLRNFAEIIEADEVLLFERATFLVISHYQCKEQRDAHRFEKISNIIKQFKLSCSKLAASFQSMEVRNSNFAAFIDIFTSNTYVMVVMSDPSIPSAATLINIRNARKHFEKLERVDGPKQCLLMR
UniProt P27694, sequence (P27694 whole entry, looked up): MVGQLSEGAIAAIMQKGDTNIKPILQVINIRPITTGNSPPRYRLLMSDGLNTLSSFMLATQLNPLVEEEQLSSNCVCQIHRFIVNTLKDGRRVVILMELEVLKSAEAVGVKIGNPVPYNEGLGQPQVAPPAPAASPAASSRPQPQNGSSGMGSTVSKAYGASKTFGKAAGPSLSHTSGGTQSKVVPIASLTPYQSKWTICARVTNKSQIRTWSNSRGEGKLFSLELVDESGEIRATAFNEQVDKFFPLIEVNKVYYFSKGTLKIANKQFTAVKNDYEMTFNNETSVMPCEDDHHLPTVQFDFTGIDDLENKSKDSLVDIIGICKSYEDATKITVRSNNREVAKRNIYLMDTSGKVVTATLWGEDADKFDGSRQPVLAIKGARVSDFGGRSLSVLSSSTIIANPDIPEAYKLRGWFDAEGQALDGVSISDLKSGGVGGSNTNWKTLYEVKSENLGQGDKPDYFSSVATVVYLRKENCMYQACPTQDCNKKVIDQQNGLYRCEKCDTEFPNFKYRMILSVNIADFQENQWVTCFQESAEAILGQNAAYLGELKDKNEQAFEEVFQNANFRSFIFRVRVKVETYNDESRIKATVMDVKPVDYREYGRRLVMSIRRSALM
UniProt Q8IZQ5, sequence (Q8IZQ5 whole entry, looked up): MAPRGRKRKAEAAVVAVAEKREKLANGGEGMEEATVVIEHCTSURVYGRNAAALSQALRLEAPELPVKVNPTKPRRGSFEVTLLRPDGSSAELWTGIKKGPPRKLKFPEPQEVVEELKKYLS
UniProt Q01196, sequence (Q01196 whole entry, looked up): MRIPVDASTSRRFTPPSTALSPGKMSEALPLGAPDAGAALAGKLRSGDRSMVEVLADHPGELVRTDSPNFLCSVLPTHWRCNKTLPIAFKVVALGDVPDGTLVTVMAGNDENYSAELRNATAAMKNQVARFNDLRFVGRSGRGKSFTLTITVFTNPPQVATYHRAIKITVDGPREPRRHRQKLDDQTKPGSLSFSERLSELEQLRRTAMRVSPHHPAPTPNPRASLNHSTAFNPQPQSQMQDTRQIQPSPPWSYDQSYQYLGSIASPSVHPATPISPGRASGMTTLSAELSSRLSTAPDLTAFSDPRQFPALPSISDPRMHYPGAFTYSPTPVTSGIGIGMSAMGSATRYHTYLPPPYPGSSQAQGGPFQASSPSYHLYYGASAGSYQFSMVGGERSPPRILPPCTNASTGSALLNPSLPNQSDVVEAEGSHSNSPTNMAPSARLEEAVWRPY

Target | log2 fold change [1] | log2 fold change (volasertib) | log2 fold change [2] | log2 fold change (epoxomicin) | log2 fold change [3] | log2 fold change [4] | log2 fold change [5] | log2 fold change (rosiglitazone) | log2 fold change [6] | log2 fold change [7]
RRAGB (UniProt Q5VZM2) | 0 | 0.011 | -0.017 | 0.047 | 0.015 | -0.041 | -0.027 | -0.015 | -0.022 | -0.191
SELENOH (UniProt Q8IZQ5) | 0.001 | 0.01 | -0.05 | 0.058 | 0.024 | -0.051 | 0.041 | -0.002 | 0.084 | 0.065
RPS25 (UniProt P62851) | 0.063 | 0.338 | 0.012 | -0.172 | 0.034 | 0.134 | -0.03 | -0.062 | 0.122 | 0.146
RPA1 (UniProt P27694) | -0.108 | -0.326 (active) | 0.083 | 0.09 | -0.028 | -0.02 | 0.044 | 0.063 | -0.048 | -0.079
RSL1D1 (UniProt O76021) | 0.301 | 0.399 | 0.012 | -0.517 | -0.065 | 0.155 | -0.214 | -0.299 | 0.374 | 0.591
SCG3 (UniProt Q8WXD2) | 0.04 | 0.134 | -0.013 | -0.119 | 0.048 | 0.035 | -0.099 | -0.027 | -0.116 | 0.6 (active)
RUNX1 isoform 8 (UniProt Q01196) | -0.331 | -0.434 (active) | 0.086 | -0.206 | 0.035 | -0.089 | 0.06 | 0.032 | -0.027 | -0.102
RPS5 (UniProt P46782) | 0.103 | 0.337 | 0.065 | -0.079 | 0.025 | 0.059 | -0.036 | -0.073 | 0.089 | 0.044

Source: the supplement of paper PMC10849652
